According to PubChem BioAssay (NCI):
The panel holds about 83,000 compounds, 20% with a hit somewhere; the sample as a whole holds those more often.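 Percent growth is the endpoint: 0 to 100 indicates growth inhibition (40 means 60% inhibition), 0 means no net growth, and negative values indicate cell death.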 Unmarked numbers belong to inactive results. Active and inactive are the calls of the source. How the source made its calls: active means growth percent below 10; inactive means the rest.

How the values were obtained:
Assay in all cases: NCI-60 one-dose screen, 48 h (100 = growth as untreated, 0 = no growth, -100 = all killed)
Conditions in all cases: 10 µM unless noted
HCT-15 colon = tested on: HCT-15 colon
HT29 colon = tested on: HT29 colon
SNB-19 CNS = tested on: SNB-19 CNS
PC-3 prostate = tested on: PC-3 prostate
UACC-62 melanoma = tested on: UACC-62 melanoma
SK-MEL-28 melanoma = tested on: SK-MEL-28 melanoma
SK-MEL-2 melanoma = tested on: SK-MEL-2 melanoma
EKVX NSCLC = tested on: EKVX NSCLC
SN12C renal = tested on: SN12C renal
UO-31 renal = tested on: UO-31 renal
TK-10 renal = tested on: TK-10 renal
ACHN renal = tested on: ACHN renal
CAKI-1 renal = tested on: CAKI-1 renal
CCRF-CEM leukemia = tested on: CCRF-CEM leukemia
MOLT-4 leukemia = tested on: MOLT-4 leukemia
SNB-75 CNS = tested on: SNB-75 CNS
U251 CNS = tested on: U251 CNS
LOX IMVI melanoma = tested on: LOX IMVI melanoma
A498 renal = tested on: A498 renal
SK-MEL-5 melanoma = tested on: SK-MEL-5 melanoma

Structure (SMILES) | growth (HCT-15 colon) | growth (HT29 colon) [%] | growth (SNB-19 CNS) | growth (PC-3 prostate) | growth (UACC-62 melanoma) | growth (SK-MEL-28 melanoma) | growth (SK-MEL-2 melanoma) | growth (EKVX NSCLC) | growth (SN12C renal) | growth (UO-31 renal) | growth (TK-10 renal) | growth (ACHN renal) | growth (CAKI-1 renal) | growth (CCRF-CEM leukemia) | growth (MOLT-4 leukemia) | growth (SNB-75 CNS) | growth (U251 CNS) | growth (LOX IMVI melanoma) | growth (A498 renal) | growth (SK-MEL-5 melanoma)
CC(C)c1c(C(=O)c2ccccc2)c(-c2ccccc2)c(-c2ccc(F)cc2)n1CC[C@@H](O)C[C@@H](O)CC(=O)O | 47.5% | 106 | 57.4% | 37% | 16.6% | 65.4% | 36.2% | 68.2% | 31.9% | 72% | 116% | 25.3% | 21.6% | 81.4% | 87.6% | – | – | – | – | –
O=C1C=C(OCC=C(Cl)Cl)C(=O)c2ccccc21 | 64.2% | – | 98.7% | 80.9% | 87% | 104% | 69.8% | 93.3% | 84.5% | 59% | 122% | 64% | 93.4% | 28.7% | 71% | 50.6% | 75.7% | 28.8% | 97.7% | –
CC[C@]1(O)C[C@@H]2CN(CCc3c([nH]c4ccccc34)[C@@](C(=O)OC)(c3cc4c(cc3OC)N(C)[C@H]3[C@@](O)(C(N)=O)[C@H](O)[C@]5(CC)[C@@H]6C[C@@H]6CN6CC[C@]43[C@@H]65)C2)C1 | 11.9% | – | 30.9% | 20.7% | 35.7% | 68.1% | 22.4% | 41.1% | 27.6% | 50% | 53.5% | 33% | 32.8% | 17.7% | 17.1% | 50.8% | 10.7% | – | -7.44% (active) | –
C=C1c2nc3ccccc3n2C=C(c2ccc(OC)cc2)N1Cc1ccccc1 | 73.8% | – | 79.3% | – | 88.6% | 119% | 57.7% | 62.6% | 98.7% | 54.6% | 118% | 96.2% | 101% | 78.9% | – | 109% | 80.5% | 91.1% | 69.7% | 87.1%
N#C/C(=C\c1ccc(-c2cc(C(F)(F)F)ccc2Cl)o1)c1nc(-c2ccco2)cs1 | 103% | – | 95.2% | 99.5% | 78.9% | 108% | 103% | 91.6% | 99% | 87.9% | 121% | 105% | 86.2% | 103% | 101% | 70% | – | 99.5% | 105% | 97.5%
O=S(=O)(Nc1ccc(Br)c(Cl)c1)c1ccc(-c2cnc(C3CC3)o2)cc1 | 20.7% | – | 35% | 23.9% | 30.1% | 57.9% | 34.4% | 33.9% | 41.1% | 47.5% | 51.5% | 46.4% | 30.9% | 19.3% | 27.6% | -5.71% (active) | – | 43.7% | -18.2% (active) | 10.2%
CN1CCN(Cc2ccc(NC(=O)c3cncc(C#Cc4cncn5ccnc45)c3)cc2C(F)(F)F)CC1 | 46.1% | – | 92.4% | 90.3% | 18.7% | 30.3% | 24.2% | 86.6% | 31.3% | 44% | 94.2% | 37.8% | 89.2% | 36% | 82.9% | 123% | 76.9% | 4.74% (active) | – | –
Cc1ccc2c(C(C[N+](=O)[O-])c3ccco3)c(-c3ccccc3)[nH]c2c1 (stereo unspecified) | 19.5% | – | 38.5% | – | 35.1% | 60.3% | 9.58% (active) | 39.8% | 39.1% | 38.9% | 64.2% | 30.6% | 23.8% | 14.4% | 21% | -5.04% (active) | 25.8% | 23.5% | 12.3% | 35.6%
O=C1Nc2c(ccc(Cl)c2Cl)/C1=C\c1cc(C(F)(F)F)cc(C(F)(F)F)c1 | -80.8% (active) | – | 21.7% | 0.08% (active) | -3.92% (active) | -21% (active) | 38.4% | 26.9% | 14.2% | 16.6% | 26% | 8.13% (active) | 8.62% (active) | – | -14.2% (active) | 13.7% | -54.2% (active) | -90.1% (active) | -23.7% (active) | –
C=CC(COC(c1ccccc1)(c1ccccc1)c1ccccc1)N(CC)CC (stereo unspecified) | – | 14.6 | 82.1% | 47.9% | 44.8% | 59.4% | 85.8% | 76.1% | 58.3% | 59.4% | 79.8% | 81.7% | 67.1% | 59.3% | 8.88% (active) | 73% | 52.5% | 49.5% | 73.8% | –
Cc1cc(N2CCN(c3ccnc4cc(Cl)ccc34)CC2)nc(N2CCOCC2)n1 | 73.6% | – | 82.6% | 51.9% | 84.3% | 104% | 105% | – | 86% | 44.7% | 89.9% | 86.1% | 85.9% | 92.3% | 66.7% | 88.9% | 93.9% | – | 37.2% | –
CC(C)(C)CC(C)(C)c1ccc(OCCOCC[N+](C)(C)Cc2ccccc2)cc1 | 95.2% | – | -89% (active) | -13.9% (active) | -98.5% (active) | -67% (active) | -69.4% (active) | 22.3% | -29.2% (active) | 86.1% | -0.335% (active) | 73.2% | 97.3% | -25.8% (active) | -20% (active) | -26% (active) | -88.5% (active) | -29.4% (active) | 17.7% | –
C=C1c2nc3ccccc3n2C=C(c2cccc(Cl)c2)N1Cc1ccc(OC)cc1 | 25.7% | – | 20.4% | – | 44.7% | 67.7% | 28.2% | 8.8% (active) | 37% | 9.79% (active) | 30.8% | 49.2% | 3.02% (active) | 47.2% | 8.13% (active) | 16.5% | 18.4% | 37.2% | 91.7% | -31.1% (active)
Cc1nn(-c2ccc(F)cc2)c2ncnc(Oc3ccc(NC(=O)Nc4ccc(Cl)c(C(F)(F)F)c4)cc3)c12 | 111% | – | 98.9% | – | 96.6% | 102% | 102% | 105% | 95.1% | 100% | 104% | 102% | 95.3% | 102% | 104% | 88.1% | 97.9% | 99.4% | 99.2% | 99.1%
COc1ccc(-n2nc(C)c3c(Oc4ccc(NC(=O)Nc5c(Cl)cccc5Cl)cc4)ncnc32)cc1 | 105% | – | 98.5% | – | 98.4% | 106% | 106% | 95.8% | 101% | 86.5% | 110% | 106% | 95.3% | 95.5% | 106% | 93.6% | 96.9% | 100% | 99.1% | 99.9%
COc1cc(C=Nc2oc(-c3ccccc3)c(-c3ccccc3)c2C#N)cc(CN2CCCCC2)c1O | 95.4% | – | 98.6% | 93.2% | 88.4% | 110% | 103% | 95% | – | 73.6% | 107% | 99.6% | 86.6% | 101% | 86.8% | 66.6% | – | 87.7% | 72.3% | 98.4%
CN(Cc1cc(Cl)cc(Cl)c1O)Cc1cc(Cl)cc(Cl)c1O | 40.5% | – | 73.3% | 80.9% | 64.8% | 86.9% | 93.5% | 83.6% | 71.1% | 46.2% | 61.4% | 52.8% | 42.9% | 48.7% | 47.7% | 75.5% | 58.6% | 57.7% | 89.6% | –
